From PubChem BioAssay
Compounds with a hit are over-represented: about 1.2% of the library has one in this group of screens.
Glyco luc inh: blocks N-linked glycosylation in D54 reporter cells | D54 ERlucT glycosylation luciferase reporter, 24 h; percent of 100 nM tunicamycin response | reporter increase, % at 12.5 µM | 360,000 tested, 0.23% active | AID 588692;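 active = mean luciferase reporter signal, scaled so untreated is 0 and the glycosylation-blocking control 100, at or above a set limit in every replicate; inconclusive = mean reaches the limit but not every replicate does; inactive = mean below the limit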;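 also: luciferase carries N-glycosylation sites so blocking glycosylation raises the light; 0% = median of neutral control wells and 100% = median of 100 nM tunicamycin wells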
RAD52 inh: RAD52 (human) annealing inhibition; P43351; recombinant RAD52 DNA annealing, FRET fluorescence; inhibition, % at 18.7 µM; 360,000 tested, 0.46% active; AID 651710;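 active = every replicate showing at least 50% inhibition; inconclusive = mean inhibition at least 50% but not in every replicate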
RAD54 branch: blocks human RAD54 Holliday junction branch migration. FAM/BHQ fluorescence. Q92698. 360,000 tested, 0.14% active. inhibition, % at 10.4 µM;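 active = mean normalized replicate activity at least 40 and at least half of replicates scoring 40 or more; inconclusive = only one of the two criteria met; inactive = mean below 40 and under half of replicates reaching 40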;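 also: 0% = median of neutral control wells and 100% = median of positive control wells; inhibitors cause a drop in the FAM fluorescence signal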
Casp6 inh: caspase-6 (human) enzyme inhibition | inhibition, % at 12.5 µM | P55212 | purified caspase-6, Z-VEID-R110 cleavage fluorescence | 350,000 tested, 0.53% active;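 active = mean inhibition across replicates at least about 35%, with every replicate also reaching that limit, limit read from the data; inconclusive = only one of the two criteria met; inactive = neither criterion met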;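 also: 0% = median of neutral control wells and 100% = no fluorescence left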
Target sequence (P55212 24-179 limits assumed): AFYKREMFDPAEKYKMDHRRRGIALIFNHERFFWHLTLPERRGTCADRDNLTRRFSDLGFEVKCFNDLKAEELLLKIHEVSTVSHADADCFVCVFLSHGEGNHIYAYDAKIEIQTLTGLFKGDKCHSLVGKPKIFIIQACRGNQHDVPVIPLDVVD
Target sequence (P55212 194-293 limits assumed): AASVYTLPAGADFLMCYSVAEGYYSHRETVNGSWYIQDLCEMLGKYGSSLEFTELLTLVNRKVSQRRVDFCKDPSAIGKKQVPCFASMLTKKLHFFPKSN
AF4-AF9 inh: inhibitors of human MLL-AF4/AF9 interaction. inhibition, % at 10 µM. AlphaScreen, biotin-AF4 peptide binding to FLAG-AF9. 350,000 tested, 0.47% active. P42568. AID 651704;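 active = every replicate reaching a set inhibition limit, whatever the replicate mean, cut at about 25% in these data; inconclusive = mean inhibition reaches that limit but some replicates miss it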;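 also: 0% = plate neutral control median and 100% = total signal loss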
* hit, by the source's call; ! = a repeat was not active.

What do the screens show for `CN1C(=O)c2cc(NC(=O)Cc3cccs3)ccc2OC[C@@H]2O[C@@H](CC(=O)NCCc3ccncc3)CC[C@@H]21`?
RAD52 inh: 5; RAD54 branch: 7; Casp6 inh: 69*; AF4-AF9 inh: 0

What do the screens show for `CCC(=O)NC(c1ccccc1OC)c1ccc2cccnc2c1O` (centres undefined)?
Glyco luc inh: -8

Results for COc1ccc(Cl)cc1C(Nc1cccnc1)c1ccc2cccnc2c1O (centres undefined) ?
Glyco luc inh: 6; RAD52 inh: -11; Casp6 inh: 8; AF4-AF9 inh: 26*

How did COCC(=O)N1C[C@H]2[C@@H](c3ccccc31)[C@@H](CO)N2C(=O)Nc1ccccc1Cl do in these assays?
RAD52 inh: -5; RAD54 branch: -6; Casp6 inh: -1; AF4-AF9 inh: -1

Results for C[C@@H]1CCCCO[C@@H](CN(C)CC2CCCCC2)[C@@H](C)CN([C@@H](C)CO)C(=O)c2cc(NS(=O)(=O)c3cn(C)cn3)ccc2O1 ?
RAD52 inh: 0; RAD54 branch: -3; Casp6 inh: -2; AF4-AF9 inh: -1

How did O=C(CCCN1C(=O)/C(=C\c2ccccc2)SC1=S)Nc1ccc(O)cc1C(=O)O do in these assays?
Glyco luc inh: 2; RAD52 inh: -32; RAD54 branch: -11; AF4-AF9 inh: 1

How did C[C@@H]1CN([C@@H](C)CO)C(=O)Cc2cc(NC(=O)CCN3CCOCC3)ccc2O[C@H]1CN(C)C(=O)Nc1ccc(F)cc1 do in these assays?
RAD52 inh: -9; RAD54 branch: 1; Casp6 inh: -1; AF4-AF9 inh: 3

What do the screens show for `CC(C)CCNc1nnnc2c1sc1nc(N3CCOCC3)c3c(c12)CC(C)(C)SC3`?
Glyco luc inh: 0; RAD54 branch: -2

What do the screens show for `Cc1cc(Cl)ccc1OCCCC(=O)NO`?
Glyco luc inh: 81*; RAD54 branch: -13

Results for CC1=NN(c2ccccc2)C(=O)/C1=C\C=C1/N(C)c2ccccc2C1(C)C ?
Glyco luc inh: -6; RAD52 inh: -13; Casp6 inh: 9; AF4-AF9 inh: 36*

What do the screens show for `CN1C(=O)c2cc(NC(=O)Nc3ccc(Cl)cc3)ccc2OC[C@@H]2O[C@@H](CC(=O)NCCN3CCCCC3)CC[C@H]21`?
RAD52 inh: 53*; RAD54 branch: 10; Casp6 inh: 3; AF4-AF9 inh: 14

Results for Cc1cccc2sc(N(CCN(C)C)C(=O)c3cc(Cl)sc3Cl)nc12 ?
Glyco luc inh: 0; RAD54 branch: -6

How did COCC(=O)Nc1ccc2c(c1)C(=O)N(C)C[C@@H](OC)[C@H](C)CN(Cc1cccc(F)c1)[C@@H](C)CO2 do in these assays?
RAD52 inh: 5; RAD54 branch: -2; Casp6 inh: 2; AF4-AF9 inh: 1

What do the screens show for `Cc1ccc(S(=O)(=O)N(C)C[C@H]2OCCCC[C@@H](C)Oc3ccc(NC(=O)CCC(F)(F)F)cc3C(=O)N([C@H](C)CO)C[C@@H]2C)cc1`?
RAD52 inh: 6; RAD54 branch: 4; AF4-AF9 inh: -2

What do the screens show for `COc1ccc(CN(C)C[C@H]2OCCCC[C@@H](C)Oc3ccc(NC(=O)Nc4ccc5c(c4)OCO5)cc3C(=O)N([C@@H](C)CO)C[C@H]2C)cc1`?
RAD52 inh: 22; RAD54 branch: -5; Casp6 inh: 2; AF4-AF9 inh: 32*

How did CCCC(=O)N1CC2(C1)CN(C(=O)COC)[C@H](CO)c1c2c2ccc(OC)cc2n1C do in these assays?
AF4-AF9 inh: -5

How did O=C(O)c1cccc(-n2cccc2/C=C/[N+](=O)[O-])c1 do in these assays?
Glyco luc inh: 0; RAD52 inh: -65; Casp6 inh: 65*; AF4-AF9 inh: -3

What do the screens show for `CC(OC(=O)c1cc(S(=O)(=O)Nc2ccc(F)cc2)ccc1Cl)C(=O)Nc1ccc2c(c1)OCCO2` (centres undefined)?
Glyco luc inh: 0

What do the screens show for `COc1ccc2c3c([nH]c2c1)[C@H](CO)N(C(=O)c1ccccn1)CC31CN(S(C)(=O)=O)C1`?
RAD52 inh: -17; Casp6 inh: -3; AF4-AF9 inh: -2

How did CNC[C@H]1Oc2cc(C#Cc3ccc(OC)cc3)ccc2S(=O)(=O)N([C@@H](C)CO)C[C@@H]1C do in these assays?
RAD52 inh: 52*; RAD54 branch: 2; Casp6 inh: -1; AF4-AF9 inh: 10

What do the screens show for `COc1ccc(NC(=O)N(CCCN2CCOCC2)Cc2cccnc2)c(OC)c1`?
Glyco luc inh: 0; RAD52 inh: -7; RAD54 branch: 7; Casp6 inh: -6; AF4-AF9 inh: -1

Results for Cc1ccc(S(=O)(=O)N(C)C[C@@H]2Oc3ccc(NC(=O)Nc4c(C)noc4C)cc3CC(=O)N([C@@H](C)CO)C[C@@H]2C)cc1 ?
RAD52 inh: 5; RAD54 branch: 55*; AF4-AF9 inh: 2

What do the screens show for `CC(C)NC(=O)N(C)C[C@H]1OCCCC[C@@H](C)Oc2ccc(NS(=O)(=O)c3cn(C)cn3)cc2C(=O)N([C@@H](C)CO)C[C@H]1C`?
RAD52 inh: 9; RAD54 branch: 1; Casp6 inh: 1; AF4-AF9 inh: -3

What do the screens show for `CCOc1ccc(CCN2C(=S)N([C@@H](Cc3ccc(O)cc3)CN3CCC[C@@H]3CN3C(=S)NC[C@@H]3CC(C)C)C[C@@H]2Cc2ccccc2)cc1`?
Glyco luc inh: -2; RAD52 inh: -23; RAD54 branch: -5; Casp6 inh: 1; AF4-AF9 inh: -13

Results for COc1ccc(CNCCC(c2ccccc2)c2ccc3c(c2)OCO3)cc1 (centres undefined) ?
Glyco luc inh: -8; RAD52 inh: 33; RAD54 branch: 17; Casp6 inh: 2; AF4-AF9 inh: 25*

What do the screens show for `Cc1nnc(N/N=C/c2cc(C)n(-c3ccc(F)cc3)c2C)n1N`?
Glyco luc inh: 8; RAD52 inh: 19; Casp6 inh: 33; AF4-AF9 inh: 54*

Results for Cc1cc(OC(=O)c2cc([N+](=O)[O-])ccc2Cl)c([N+](=O)[O-])c(=O)[nH]1 ?
Glyco luc inh: 2; RAD52 inh: -4; RAD54 branch: -20; Casp6 inh: -2; AF4-AF9 inh: 47*

How did O=C(N/N=C/C1CC=CCC1)c1ccc(Cl)cc1O (centres undefined) do in these assays?
Glyco luc inh: 2; RAD52 inh: -20; RAD54 branch: -2; Casp6 inh: 62*; AF4-AF9 inh: 0

How did CN(C)CC(=O)N[C@H]1C[C@@H]2O[C@H](CO)CC[C@@H]2O[C@@H]1CCc1ccc(C#Cc2ccccc2)cc1 do in these assays?
RAD52 inh: 60*; Casp6 inh: 0; AF4-AF9 inh: 5

How did Cc1cc(NC(=O)CSc2nc3sc(C)c(C)c3c(=O)n2C2CCCC2)no1 do in these assays?
Glyco luc inh: 27*; RAD52 inh: -3; RAD54 branch: 6; Casp6 inh: -1; AF4-AF9 inh: 2

Results for O=C(CCN1C(=O)/C(=C/c2ccco2)SC1=S)Nc1ccc(O)cc1C(=O)O ?
Glyco luc inh: 0; RAD52 inh: -238; RAD54 branch: -79; Casp6 inh: 70*; AF4-AF9 inh: -5
